# Source: paper PMC5540273 (PLoS ONE, 2017)
# What was measured:
# Conditions in all cases: concentration: 1 μM, replicates: in singlicate; n = 1
# SIK2 = system: SIK2
# SIK = system: SIK
# SLK = system: SLK
# SNARK = system: T1, SNARK
# T1 construct: gene NUAK2
# SNRK = system: SNRK
# SRC = system: SRC
# SRMS = system: SRMS
# SRPK1 = system: SRPK1
# SRPK2 = system: SRPK2
# SRPK3 = system: SRPK3
# STK16 = system: STK16
# STK33 = system: STK33
# STK35 = system: STK35
# STK36 = system: STK36
# STK39 = system: STK39
# SYK = system: SYK
# SgK110 = system: SgK110
# TAK1 = system: T2, TAK1
# T2 construct: gene MAP3K7
# TAOK1 = system: TAOK1
# TAOK2 = system: TAOK2
# 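Note: KINOMEscan kinase panel screen.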
Compound,%Inh (SIK2) [%],%Inh (SIK) [%],%Inh (SLK) [%],%Inh (SNARK) [%],%Inh (SNRK) [%],%Inh (SRC) [%],%Inh (SRMS) [%],%Inh (SRPK1) [%],%Inh (SRPK2) [%],%Inh (SRPK3) [%],%Inh (STK16) [%],%Inh (STK33) [%],%Inh (STK35) [%],%Inh (STK36) [%],%Inh (STK39) [%],%Inh (SYK) [%],%Inh (SgK110) [%],%Inh (TAK1) [%],%Inh (TAOK1) [%],%Inh (TAOK2) [%]
O=C(Nc1ccc2c(c1)OCO2)NC1CCN(c2ccnc(Nc3ccc(F)cc3)n2)C1 (centres unmarked) [GSK1379724],0,0,10,0,0,0,0,0,0,5,30,0,0,0,10,16,14,0,0,0
COc1cccc(-c2cc(-c3c[nH]nc3-c3ccccn3)ccn2)c1 [GW680338],0,0,0,11,0,0,2,96.8,8,0,8,0,0,25,13,17,17,0,0,0
CC(C)(C)c1ccc(C(=O)Nc2cn3cc(-c4cccnc4)ccc3n2)cc1,25,22,19,5,20,3,0,15,0,0,27,6,0,4,0,0,0,11,0,2
COc1ccc(Nc2nccc(NCCNC(=O)Nc3ccccc3F)n2)cc1 [GSK1379901],2,0,11,0,0,0,0,0,0,0,18,0,0,0,10,32,0,0,0,0
